Compound activity (PubChem)
An excerpt weighted towards active compounds, which were near 4.5% of everything screened.
DAX1 inh-1: DAX1 (NR0B1) inhibitors, primary screen, cell-based, HEK293, Gal4-DAX1, luciferase luminescence; Nuclear receptor subfamily 0 group B member 1 (Homo sapiens), P51843; HEK293 Gal4-DAX1 luciferase reporter; inhibition, % at 6.75 µM; hit rate 0.99% among 340,000; AID 504766, 2011;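 active = inhibition above the mean over all tested compounds plus 3 SD, cut at about 4.2% in these data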;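 note: 0% = DAX1-transfected cells with DMSO and 100% = empty-vector control cells with DMSO; inhibition shows as a rise in luminescence from relieved DAX1 repression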
Target sequence (P51843 207-470 limits assumed): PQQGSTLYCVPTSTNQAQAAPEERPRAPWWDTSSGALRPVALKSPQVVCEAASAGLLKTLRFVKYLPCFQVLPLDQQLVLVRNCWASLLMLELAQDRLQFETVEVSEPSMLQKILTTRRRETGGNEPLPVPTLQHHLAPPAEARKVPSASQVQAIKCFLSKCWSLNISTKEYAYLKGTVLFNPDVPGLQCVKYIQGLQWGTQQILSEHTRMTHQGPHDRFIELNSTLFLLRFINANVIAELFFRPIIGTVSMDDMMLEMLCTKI
hgDAF-12 ag: H. glycines DAF-12 receptor agonists, primary screen, cell-based, luminescence, HEK293, GAL4 fusion, UAS-luciferase; Nuclear hormone receptor DAF-12 (Heterodera glycines), GAL4 fusion; HEK293 GAL4-hgDAF12 UAS-luciferase reporter, agonist luminescence; normalized to butyrate control; activation, % at 6.8 µM; hit rate 1.8% among 370,000; AID 687014, 2013;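 active = activation above a cutoff set at the mean of all screened compounds plus 3 SD, cut at about 10% in these data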;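 note: 0% = DMSO wells and 100% = sodium butyrate wells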
hcDAF-12 act: H. contortus DAF-12 nuclear receptor activators, primary screen, cell-based, luminescence, HEK293, lit1-tk-luc reporter | HEK293 hcDAF-12 lit1-tk-luc reporter; 0% DMSO, 100% Δ7-dafachronic acid | activation, % at 6.8 µM | hit rate 1.4% among 370,000 | AID 652067, 2013;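 active = activation above the mean of all tested compounds plus 3 SD, cut at about 5.5% in these data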;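 note: 100% = response to 3 µM Δ7-dafachronic acid high control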
GAA850 FXN act: FXN promoter activators, primary screen, cell-based, luciferase luminescence, HEK293 lucGAA850. HEK293 lucGAA850 FXN promoter luciferase reporter, 24 h; percent of 10 µM SAHA response. activation, % at 6 µM. hit rate 0.56% among 360,000. AID 540364, 2011;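 active = activation above the average of all compounds screened plus 3 SD, cutoff fixed separately per campaign, cut at about 7.5% in these data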;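 note: 0% = DMSO wells and 100% = 10 µM SAHA wells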
ssDAF12 agonist: S. stercoralis DAF-12 nuclear receptor activators, primary screen, cell-based, luminescence, HEK293, GRIP1 co-expression, lit1-tk-luc; activation, % at 6.8 µM; hit rate 1% among 370,000; Nuclear hormone receptor DAF-12 (Strongyloides stercoralis); HEK293 ssDAF-12/GRIP1 lit1-tk-luc reporter; % of 3 µM dafachronic acid response;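 active = activation above the mean over all tested compounds plus 3 SD, cut at about 0.9% in these data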;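 note: 0% = DMSO-only wells and 100% = 3 µM delta7-dafachronic acid wells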
DAX1 inh-2: DAX1 (NR0B1) inhibitors on StAR promoter, primary screen, cell-based, luminescence, SF-1 (NR5A1), full-length DAX-1; HEK293T StAR-luciferase reporter, SF-1/DAX-1 repression relief; inhibition, % at 6.8 µM; hit rate 1.1% among 370,000; AID 652010, 2013;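 active = inhibition above the mean over all tested compounds plus 3 SD, cut at about 3.6% in these data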;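 note: 0% = DAX-1 cells with DMSO and 100% = cells lacking DAX-1 with DMSO; higher inhibition means more luminescence from relief of DAX-1 repression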
The depositor's hits bear a star; . = not tested or not shown.

SMILES | DAX1 inh-1 | hgDAF-12 ag | hcDAF-12 act | GAA850 FXN act | ssDAF12 agonist | DAX1 inh-2
Nc1nccnc1C(=O)N/N=C/c1ccco1 | 6.9* | 5.9 | 1.4 | 4.3 | -0.7 | 0.6
N/C(=N\OC(=O)Nc1ccccc1)c1ncc(C(F)(F)F)cc1Cl | 1.9 | 0.3 | 5.6* | 3.5 | -0.3 | 0.3
CCOc1ccc(C(=O)Nc2ccc3c(c2)OCCO3)cc1 | -1.2 | 12.4* | 5.9* | 1.0 | 0.3 | 2.5
COc1ccc(C2=Nc3ccccc3NC(=O)C2N(C(=O)c2cnc(C)cn2)c2ccc(N3CCOCC3)cc2)cc1 (stereo unspecified) | . | 4.9 | 0.4 | . | -1.1 | 3.7*
Cc1csc(SCC(=O)Nc2sccc2C(N)=O)n1 | 0.3 | 10.8* | 0.5 | 4.0 | -0.6 | 0.4
Cc1ccc(-c2nc3ccccc3c(=O)n2N)cc1 | 0.1 | 2.5 | 3.8 | 0.0 | 0.5 | 1.0
O=C(Cn1ncc(N2CCOCC2)c(Cl)c1=O)c1ccc(Cl)cc1 | 5.4* | -0.3 | -0.5 | 0.4 | -1.3 | -0.3
O=C(CN1C(=O)NC2(CCCC2)C1=O)Nc1cc(S(=O)(=O)N2CCCCC2)ccc1Cl | 1.9 | 0.8 | -0.1 | 0.2 | -1.2 | -0.4
Clc1ccc2nc(-c3ccccn3)c(Nc3ccc4c(c3)OCO4)n2c1 | -2.4 | 13.2* | -0.8 | 3.0 | -1.2 | 0.8
COC(=O)C1=C(C)N(c2ccc(OC)cc2)C(C)=C(C(=O)OC)C1c1ccccc1 | 4.9* | 0.5 | 1.1 | 0.0 | -0.2 | -0.2
O=C(NN=C1CCCCCC1)c1ccc2c(c1)OCO2 | 1.6 | 9.8 | -0.5 | 0.5 | -1.1 | 0.0
O=C(CSc1cc(Cl)ccc1Cl)N/N=C/c1ccc[nH]1 | . | -6.8 | -4.9 | . | -2.1 | .
O=C1/C(=C/c2ccc(O)c(O)c2)Oc2cc(O)ccc21 | 0.6 | 7.2 | 1.0 | 3.8 | -1.1 | 2.8
O=C(NC1CCOc2ccccc21)c1ccccn1 (stereo unspecified) | -0.1 | 1.6 | 5.8* | 1.3 | 0.3 | 0.0
Cc1cnc(C(=O)OCC(=O)NCc2cccc(Cl)c2)cn1 | 1.6 | -0.6 | 0.1 | 0.3 | -1.4 | 0.8
CS(=O)(=O)c1ccc2nc(NC(=O)Nc3ccc(Cl)c(Cl)c3)sc2c1 | -0.3 | -0.8 | -2.0 | -0.4 | 1.9* | 0.4
COc1cccc(C(=O)n2ccc3ccc(-c4ccc5ccn(C(=O)c6cccc(OC)c6)c5c4)cc32)c1 | . | 0.5 | 0.3 | . | -0.5 | -0.7
Cc1ccc2cc(C(c3nnnn3C(C)(C)C)N3CCCCCC3)c(=O)[nH]c2c1 (stereo unspecified) | -0.2 | . | . | 3.9 | . | .
CC(=O)NCCC1CCN(C(=O)C2CCC(=O)N(C3CCCC3)C2)CC1 (stereo unspecified) | 0.4 | -1.5 | -0.1 | 1.4 | 1.6* | -0.4
Cc1ccccc1C(=O)NNC(=O)c1cccn1C | 1.5 | 3.9 | 3.3 | 4.5 | -0.1 | 4.0*
O=C(NCCc1cn2ccccc2n1)c1ccc(Br)o1 | -0.8 | 6.0 | -1.3 | -0.1 | -1.1 | 1.1
CC(C)C[C@@H]1COc2cccc(NCCO)c2S(=O)(=O)N1 | . | 2.7 | -0.7 | . | -1.3 | 1.6
COC(=O)c1c(NC(C)=O)sc(C(=O)Nc2ccccc2)c1C | 1.4 | 7.0 | 0.1 | 2.3 | -1.5 | 2.3
N#CCC[C@H]1CC[C@]2(CCCN(C(=O)c3ccc4ccccc4n3)C2)O1 | . | 1.5 | -0.8 | . | 0.1 | 0.5
Cn1c2ccccc2c2cc(C(=O)NNC(=O)CCl)sc21 | -2.0 | -2.2 | 6.2* | -2.8 | -0.9 | -2.5
SMILES | DAX1 inh-1 | hgDAF-12 ag | hcDAF-12 act | GAA850 FXN act | ssDAF12 agonist | DAX1 inh-2
CCCCc1c(C)c2ccc(OCC(C)=O)cc2oc1=O | 3.5 | 11.4* | 4.3 | 0.5 | 0.5 | 1.8
Fc1ccc(-c2nc3c(Cl)cc(C(F)(F)F)cn3c2Cc2ccccc2)cc1 | . | 2.7 | 0.7 | . | -0.8 | 0.5
COc1ccc2[nH]c3c(=O)n(CCCN4CCOCC4)cnc3c2c1 | 6.2* | -0.6 | -1.2 | 2.1 | -0.7 | 0.0
CC(=O)N1N=C(c2ccc(C)cc2)OC1c1ccc(C)cc1 (stereo unspecified) | 0.4 | 0.5 | 0.4 | 1.0 | -1.3 | 0.0
CC(C)(C)Nc1nc(Cl)nc(NCCN2CCOCC2)n1 | 5.4* | 0.1 | -0.5 | 1.6 | -1.3 | 0.1
Cc1cc(=O)[nH]c(=S)n1-c1ccccc1 | 0.0 | 9.2 | 2.1 | 0.2 | 0.9* | 2.1
CN(C)S(=O)(=O)c1ccc(N2CCCC2)c(C(=O)Nc2nc3ccc(F)cc3s2)c1 | 0.4 | 4.7 | 5.2 | 3.3 | 0.9* | 0.5
COc1ccc(NC(=O)O/N=C/c2ccccc2)cc1 | 2.8 | 11.4* | 1.6 | 1.5 | -1.3 | 0.9
CCOC(=O)N1CCN(C(=O)c2ccc3c(Cl)c4c(nc3c2)CCCC4)CC1 | -0.1 | -0.1 | -1.0 | 2.6 | -1.2 | 0.3
CCCN(CCC)CCCNC(=O)c1cc2c(=O)n(C)c3ccccc3c2n1C | 7.8* | -0.3 | 1.9 | 3.3 | -0.1 | 5.0*
CCn1c(SCC(=O)c2c[nH]c3ccccc23)nc2cc(S(=O)(=O)N3CCOCC3)ccc21 | 1.9 | -1.1 | 5.6* | 3.9 | -0.6 | 0.2
Cc1ccc(Nc2nc(COC(=O)C3CC3)cs2)cc1 | -0.2 | 10.9* | 1.8 | 3.4 | -0.9 | 1.9
Cc1cc(NC(=O)CSc2nnc(Cc3ccccc3)o2)no1 | 5.1* | 0.2 | -0.6 | 0.1 | -0.7 | 0.0
Cc1ccc(NC(=O)c2ccccc2Cl)c(Cl)c1 | 0.9 | 10.7* | 0.6 | 2.5 | -0.4 | 0.9
Cc1ccc(NC(=O)Cn2nnc(-c3ccccc3F)n2)cc1C | . | 0.1 | -2.6 | . | -1.1 | 1.4
O=c1[nH]c2ccccc2nc1/C=C/c1ccccc1 | 1.1 | 12.1* | 6.4* | 3.4 | 0.8 | 2.6
COc1cc(NS(=O)(=O)c2ccc(NC(=S)NC(=O)c3ccco3)cc2)nc(OC)n1 | 4.7* | 1.4 | 0.0 | 2.2 | -0.9 | 0.2
CCc1cc(C(=O)Nc2nc(-c3ccccn3)cs2)sc1C | 6.7* | 5.4 | 3.9 | -0.7 | -0.3 | -1.3
Cc1cccc(CN2CCN(C(=S)Nc3ccccc3)CC2)c1 | 10.9* | 0.2 | 0.8 | 0.7 | -1.8 | 1.0
COc1ccc(S[C@]2(C(=O)N3CCN(c4ncccn4)CC3)CC(=O)N(c3ccsc3)[C@@H]2c2ccc(OC)cc2)cc1 | . | 3.4 | -2.8 | . | -1.0 | -1.2
